{"source": "the supplement of paper PMC10105736", "note": "A number with no mark means an inactive call.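 Rule for the calls: active = MAPPIT score above the 99th percentile of random reference set scores in the same batch; inactive = at or below it.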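 Note: HEK293T cells with Epo stimulation, STAT-responsive firefly luciferase reporter, fold induction versus unstimulated cells divided by the larger fold induction of two negative controls lacking either bait or prey.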"}
{"system": "sim", "experiment": "MAPPIT interaction score (arbitrary units); higher = stronger binary interaction signal, active = hit call of the paper", "settings": "MAPPIT configuration: N-C; pair source set: Lit-BM-16", "protocol": "(§1)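 MAPPIT in HEK293T cells: Drosophila bait and prey ORFs (from the FlyBi ORF collection) were co-transfected in quadruplicate, with two wells stimulated by erythropoietin. Interaction-dependent JAK-STAT activation was read out with a STAT-responsive firefly luciferase reporter. Positive calls use the 99th percentile of random reference set (RRS) scores within each batch […]. Batches Dvs01 and Dvs02 used the N-N configuration and Dvs04 the N-C configuration. Pairs come from FlyBi screens, CuraGen, DPiM, Finley Y2H, Lit-BM-16, Lit-BS-16 and RRS.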"}
{"substance": "tgo", "MAPPIT interaction score": 2.23}
{"system": "sim", "experiment": "MAPPIT interaction score (arbitrary units); higher = stronger binary interaction signal, active = hit call of the paper", "settings": "MAPPIT configuration: N-N; pair source set: Lit-BM-16", "protocol": "as §1"}
{"substance": "tgo", "MAPPIT interaction score": 1.37}
